Values without a mark were called inactive. No rule for the calls is given here.

The test concerns the target CD276, Q5ZPR3.

CD276, Q5ZPR3, sequence (Q5ZPR3 whole entry): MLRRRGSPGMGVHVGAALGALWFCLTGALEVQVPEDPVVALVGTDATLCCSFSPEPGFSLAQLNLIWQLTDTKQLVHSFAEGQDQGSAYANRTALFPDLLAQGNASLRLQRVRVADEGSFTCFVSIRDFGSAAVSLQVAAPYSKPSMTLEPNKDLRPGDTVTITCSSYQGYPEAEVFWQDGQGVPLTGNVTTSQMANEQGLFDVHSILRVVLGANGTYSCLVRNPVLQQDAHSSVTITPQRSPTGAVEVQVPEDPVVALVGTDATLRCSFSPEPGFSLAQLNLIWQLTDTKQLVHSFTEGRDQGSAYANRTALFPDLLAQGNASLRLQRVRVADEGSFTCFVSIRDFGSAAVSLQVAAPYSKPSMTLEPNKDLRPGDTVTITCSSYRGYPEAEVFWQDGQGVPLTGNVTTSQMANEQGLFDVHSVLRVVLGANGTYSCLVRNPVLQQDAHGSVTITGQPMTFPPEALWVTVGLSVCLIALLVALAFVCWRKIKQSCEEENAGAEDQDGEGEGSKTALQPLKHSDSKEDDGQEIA

B1: design_487_778f5c6d-c470-43b8-8f82-464af6177e08_2394_dldesign_0_cycle1_af2pred (protein)
chain: AAEEAERIIEGNRQLGLAIAEGSASKEEMKAKVDEAVEKARKAVEEDPEKGPEYALELFTKTNKEIMLQALAELT
For the molecule B1, the “binding in a display sort” value was “not found”.

B2: design_488_244881a1-ba0c-4c08-ad9c-1f64cf93580a_165_dldesign_0_cycle1_af2pred (protein)
chain: MTPADQLIELARAIVEQAKASDPETAAVNAAGAEAAAGALRNYAAANPETGPKAEAAAKEAEAAAKAIKAAVAAAK
As to B2, the “binding in a display sort” value was “not found”.

B3: design_488_244881a1-ba0c-4c08-ad9c-1f64cf93580a_114_dldesign_0_cycle1_af2pred (protein)
chain: AAAALAGEVSAELVEIVGEAARVLGEAERLGDAEVVALAREARALANKALAALAAGDVEKAVEYAKKAREKLEEARRRLEEVKRR
As to B3, the “binding in a display sort” value was “not found”.

B4: design_487_778f5c6d-c470-43b8-8f82-464af6177e08_2029_dldesign_0_cycle1_af2pred (protein)
chain: ATAAEIAARMGAAIKRNALANMDEIAAELADDPELAAKRLAAVVENARKMLEAAGLTPEEVAALVAELEARADELVEANRA
With B4, the “binding in a display sort” value was “not found”.

B5: design_487_778f5c6d-c470-43b8-8f82-464af6177e08_2068_dldesign_0_cycle1_af2pred (protein)
chain: AAAEAAAAAEAQEKAKEAAEKAVENIDDPELAEKYAEEAGKALLAGADLEEVLTYANSLNPEVARLIARAYARLGAAAVRA
For B5, the “binding in a display sort” value was “not found”.

B6: design_487_778f5c6d-c470-43b8-8f82-464af6177e08_1544_dldesign_0_cycle1_af2pred (protein)
chain: AALQQANAALKAAQSLVDHVKKNPEFSPESIIKVADVAIELAKQAEEEAAKADPEVAKKAKEAKEEAEKIKKEAA
On to B6, for which the “binding in a display sort” value is “not found”.

B7: design_487_778f5c6d-c470-43b8-8f82-464af6177e08_1484_dldesign_0_cycle1_af2pred (protein)
chain: SRLEELRRRRDEYVAQLEVAIAELEELSKRAVTEEARRAAEEARALVEEGDKDPERGANIVGRALVQAQAALARARRLNEAA
Regarding B7, the “binding in a display sort” value is “not found”.

B8: design_487_778f5c6d-c470-43b8-8f82-464af6177e08_1892_dldesign_0_cycle1_af2pred (protein)
chain: AAQALLAQANAALGQLLDLAAEASASSPEEAARATAQMRETAAAAQAAAAAAAAQDPAIAPQAQAIAASAAALARNAEELVAAR
Turning to B8, the “binding in a display sort” value is “not found”.

B9: design_487_778f5c6d-c470-43b8-8f82-464af6177e08_1499_dldesign_0_cycle1_af2pred (protein)
chain: DEAELLEAINRAGRETRERLLALGESEAEATRAASAVQVVGYAALTGNAEAEAIGMASLATVGKGRPVAVAAAEEVADRIRAA
As to B9, the “binding in a display sort” value is “not found”.

B10: design_487_778f5c6d-c470-43b8-8f82-464af6177e08_1348_dldesign_0_cycle1_af2pred (protein)
chain: AEKKREEAKKLVEEAKKLAEKGDFEKAVEKLREAVALDPSVIGEALEAVKVIAEKNPAAAPAASLAIIRAAQEA
Regarding B10, the “binding in a display sort” value is “not found”.

B11: design_487_778f5c6d-c470-43b8-8f82-464af6177e08_1930_dldesign_0_cycle1_af2pred (protein)
chain: AQAAADAAEALSELAIKFSKLAKKISPEAAAYFARAAGYFLRASGILRAGGDAAAAAAALAKGLALFLLGLAILKKVLS
For the molecule B11, the “binding in a display sort” value is “not found”.

B12: design_487_778f5c6d-c470-43b8-8f82-464af6177e08_1381_dldesign_0_cycle1_af2pred (protein)
chain: MVEKAIEMVEKATKEAAARAPAKAEEIKKLGEKFKKEVEYLGKLNPESGLVMARGAVGALKDIADKEAKA
In the case of B12, the “binding in a display sort” value is “not found”.

B13: design_487_778f5c6d-c470-43b8-8f82-464af6177e08_2307_dldesign_0_cycle1_af2pred (protein)
chain: AAEAEEEAKKLAEEAAKLVAAVDPSIAEEVAKALELGNLAQVKTMLVLAQSAYESTDPAARALALANLRTVAAQAIARAA
Regarding B13, the “binding in a display sort” value was “not found”.

B14: design_487_778f5c6d-c470-43b8-8f82-464af6177e08_1639_dldesign_0_cycle1_af2pred (protein)
chain: GALAVQTARASAAQAVAAVAAAPAEEAPARVAAAEKLLAVLDGIAEAASPEAGAQIRAIVDAARAAIAATAAAKAAA
B14: the “binding in a display sort” value is “not found”.

B15: design_487_778f5c6d-c470-43b8-8f82-464af6177e08_1416_dldesign_0_cycle1_af2pred (protein)
chain: DEEERKKKAAEIMKKQAEKLKALAAADPANALTYRAAAALFEAAAIETLKDPEKGLKVGEDAVGLMAQVPAVAPEAKAAYEKAKALL
B15: the “binding in a display sort” value is “not found”.

B16: design_488_244881a1-ba0c-4c08-ad9c-1f64cf93580a_204_dldesign_0_cycle1_af2pred (protein)
chain: LAATRAAANAVLTRASKLNLQAVADPALAEVAALANQAIALALAGLADPATLAADTAAAAAVLDQAEALAKLVA
Turning to B16, the “binding in a display sort” value is “not found”.

B17: design_488_244881a1-ba0c-4c08-ad9c-1f64cf93580a_123_dldesign_0_cycle1_af2pred (protein)
chain: GGEEEGEELLERGREAAEEIARLPLSETERLARLTGEALEYAREAARVAGGEKAREILTAISRAHAASVA
Turning to B17, the “binding in a display sort” value was “not found”.

B18: design_487_778f5c6d-c470-43b8-8f82-464af6177e08_1978_dldesign_0_cycle1_af2pred (protein)
chain: AKEKAIEEITALRELAVKAAEEVGKEEEKEKIKELTEKAIEALDNPEESARLITKAAAIAVEVAPEKAAQIRRLASAAIQAALAT
Consider B18, for which the “binding in a display sort” value is “not found”.

B19: design_487_778f5c6d-c470-43b8-8f82-464af6177e08_1924_dldesign_0_cycle1_af2pred (protein)
chain: MEKETEELLKKAKELIEKAKELAKEVLKKDPISGRGIQAAVKSAEELLKRGIEGEDSLRYAKQALELAKVALEMAKATLAA
For B19, the “binding in a display sort” value was “not found”.

(Values after PMC13494018.)
